Experimental data as given in PubChem BioAssay.
Entries with a potency or affinity are not part of this list. Inconclusive results are not listed. Calls of active or inactive are those of the source. Unless noted, no rule for the calls is given here.

Key:
[1] = cytotoxicity in PAX8-dependent RMG-1 cells, dose response, cell-based, cherry-pick (AID 687029;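 active = signal drop whose fitted half-maximal concentration is at most twice the top valid dose, in every test run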;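 also: cells exposed to compound for 96 hours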)
[2] = inhibitors of CMV-promoter luciferase reporter, dose response, counter-screen for Pax8 inhibitor project, cell-based, HEK293, luminescence, dry powder (AID 743020;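 active = signal-lowering compounds whose fitted half-maximal concentration is at or below twice the top tested dose in every run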;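 also: HEK293 cells stably expressing the CMV luciferase reporter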)
[3] = non-specific cell cytotoxicity, dose response, cytotoxicity control for PAX8 inhibitor project, plate reader, dry powder samples (AID 743021)
[4] = IGROV1 ovarian cancer cell cytotoxicity, dose response, PAX8 inhibitor project, plate reader, dry powder samples (AID 743043);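 also: more negative means fewer viable cells or more cytotoxicity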
[5] = NIH:OVCAR-3 ovarian cancer cell cytotoxicity, dose response, PAX8 inhibitor project, plate reader, dry powder samples (AID 743044); settings: max activity: at 35 µM, stronger effect = lower value unless noted
[6] = IOSE-T80 ovarian epithelial cell cytotoxicity, dose response, cytotoxicity control for PAX8 inhibitor project, plate reader, dry powder samples (AID 743045);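 also: 0% = neutral control median and -100% = positive control median; more negative values mean more cell killing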
[7] = A2780 ovarian cancer cell cytotoxicity, dose response, cytotoxicity control, plate reader, dry powder samples (AID 743046);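 also: 0% = neutral control wells and -100% = cytotoxic reference compound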
[8] = cytotoxicity in OVCAR8 ovarian cancer cells, dose response, PAX8 project, cell-based, plate reader, dry powder samples (AID 743197)

Measured: max activity

COc1ccc(C(=O)CCS(=O)(=O)c2ccc(C)cc2)cc1OC
inactive: [1] | [2] | [3]

CCCCn1c(=O)[nH]c(=O)c2c1nc(Cn1ncc(Cl)c(Cl)c1=O)n2CCC
inactive: [1] | [2] | [3]

Oc1ccc(C[C@H]2CNC(=S)N2CC2CCCN2C[C@H](Cc2ccc(O)cc2)N2C[C@H](Cc3ccc(O)cc3)N(CC3CCCCC3)C2=S)cc1 (some centres undefined)
inactive: [1] | [2] | [3]

S=C1SCN(Cc2cccnc2)CN1Cc1cccnc1
inactive: [1] | [2] | [3]

Cc1ccc(C(=O)c2cc([N+](=O)[O-])ccc2N2CCCCC2)c(C)c1
inactive: [1] | [2] | [3]

C[n+]1c2n(c3ccccc31)N=C(c1cc(C(C)(C)C)c(O)c(C(C)(C)C)c1)CS2
inactive: [1] | [2] | [3]

CCCCCCN(C(=O)CCCN1C(=O)NC(c2ccc(-c3ccccc3)cc2)C(C(=O)OCc2ccccc2)=C1C)C(C)C(=O)NCCCC (centres undefined)
inactive: [1] | [2] | [3]

O=C(c1ccco1)N1N=C(c2ccc(Br)cc2)CC1(O)C(F)(F)F (centres undefined)
inactive: [1] | [2] | [3]

CC1=CC(=O)C(C(C)C)=C/C1=N/OS(=O)(=O)c1ccccc1
inactive: [1] | [2] | [3]

COc1cc(C2C3=C(COC3=O)OC(C)(C)Oc3cc4c(cc32)OCO4)cc(OC)c1OC (centres undefined)
inactive: [1] | [2] | [3]

Cn1c(=O)c([N+](=O)[O-])c(Cl)c2ccccc21
inactive: [1] | [2] | [3]

CCN(CC)S(=O)(=O)c1cc(OC)ccc1N=Nc1ccc(O)c2ncccc12
inactive: [1] | [2] | [3]

CCCOc1ccc2[nH]c(C(=O)N/N=C/c3cc(OC)c(OC)c(OC)c3)cc2c1
inactive: [1] | [2] | [3]

O=C1[C@@H]2Cc3c([nH]c4ccccc34)C(c3cccc(Br)c3)N2C(=O)CN1C1CCN(Cc2ccccc2)CC1 (some centres undefined)
inactive: [1] | [2] | [3]

O=C(N/N=C/c1c[nH]c2ccccc12)c1[nH]c2ccc(Br)cc2c1-c1ccccc1
inactive: [1] | [2] | [3]

CSc1nc(-c2ccccc2)nc(C(Cl)Cl)n1
inactive: [1] | [2] | [3]

CCCCCc1c(-c2ccccc2OC)ncn1CCc1ccccc1OC
inactive: [1] | [2] | [3]

COc1ccc(C(=O)CN2C(=O)c3ccccc3S2(=O)=O)cc1
inactive: [1] | [2] | [3]

Cc1ccc(S(=O)(=O)N(C)C[C@H]2Oc3c(NC(=O)Nc4cccc5ccccc45)cccc3C(=O)N([C@@H](C)CO)C[C@@H]2C)cc1
inactive: [1] | [2] | [3]

CNc1ccc(Br)cc(C(=O)/C=C/c2cc(OC)ccc2OC)c1=O
inactive: [1] | [2] | [3]

N#Cc1ccc(-c2ccc([C@@H]3[C@@H]4CN(S(=O)(=O)c5ccc(-c6ccccc6)cc5)C[C@H]3N4)cc2)cc1
inactive: [1] | [2] | [3]

Cn1nnnc1Sc1ncnc2scc(-c3ccccc3Cl)c12
inactive: [1] | [2] | [3]

O=S(=O)(Nc1cc(Sc2ncn[nH]2)c(O)c2ccccc12)c1ccccc1
inactive: [1] | [2] | [3]

C[C@@H]1CN([C@@H](C)CO)S(=O)(=O)c2ccc(C#Cc3ccc(F)cc3)cc2O[C@@H]1CN(C)C(=O)NC1CCCCC1
inactive: [1] | [2] | [3] | [4] | [5] 23.4% [at 1 µM, stronger effect = lower value] | [6] | [7] | [8]

C[C@@H]1CCCCO[C@@H](CN(C)Cc2ccc(C(F)(F)F)cc2)[C@H](C)CN([C@H](C)CO)C(=O)c2cc(NS(=O)(=O)c3cccs3)ccc2O1
inactive: [1] | [2] | [3] | [4] | [5] -15.8% | [6] | [7] | [8]

Cc1ccc(S(=O)(=O)Nc2ccc3c(c2)C(=O)N([C@@H](C)CO)C[C@@H](C)[C@@H](CN(C)S(=O)(=O)c2ccc(Cl)cc2)OCCCC[C@@H](C)O3)cc1
inactive: [1] | [2] | [3] | [4] | [5] -15% | [6] | [8]

O=C1/C(=C/c2ccccc2)SC(=S)N1CC(=O)N1CCCCC1c1cccnc1 (centres undefined)
not listed: [8]
inactive: all other assays above

Cc1ccccc1S(=O)(=O)N1CC[C@@H]2[C@H](CO)Nc3ccc(-c4cccc(F)c4)cc3[C@@H]21
inactive: [1] | [2] | [3] | [4] | [6]

O=S(=O)(Nc1cccc(-c2cn3cccnc3n2)c1)c1ccc(Cl)cc1
inactive: [1] | [2] | [3]

CNC(=O)c1cc(Oc2ccc(NC(=O)Nc3ccc(Cl)c(C(F)(F)F)c3)cc2)ccn1
inactive: [1] | [2] | [3]

C[C@H](CO)N1C[C@H](C)[C@@H](CN(C)Cc2ccc(Cl)c(Cl)c2)Oc2ccc(NC(=O)Nc3ccc(F)cc3)cc2CC1=O
inactive: [1] | [2] | [3] | [4] | [5] -44% | [6]

COC1C(CO)OC(n2c3c(Cl)cccc3c3c4c(c5c6cccc(Cl)c6[nH]c5c32)C(=O)NC4=O)C(O)C1O (centres undefined)
inactive: [1] | [2] | [3]

COc1cc(C(=O)NCC(c2cccs2)N2CCOCC2)ccc1OCc1ccc(Cl)cc1 (centres undefined)
inactive: [1] | [2] | [3]

COc1ccc(/C=C2\CN(Cc3ccccc3)C/C(=C\c3ccc(OC)c(O)c3)C2=O)cc1O
inactive: [1] | [2] | [3]

N#Cc1nc(NCC(F)F)nc(Nc2cc(F)cc(F)c2)n1
inactive: [1] | [2] | [3]

Cc1cc(C)c(C(=O)/C=C/c2cccc3ccccc23)c(=O)[nH]1
inactive: [1] | [2] | [3]

COc1ccc(S(=O)(=O)Nc2ccc3c(c2)C(=O)N([C@H](C)CO)C[C@H](C)[C@@H](CN(C)Cc2ccc(Cl)c(Cl)c2)OCCCC[C@@H](C)O3)cc1
inactive: [1] | [2] | [3] | [4] | [5] -37.4% [at 8 µM, stronger effect = lower value] | [6] | [7] | [8]

C=C1C(=O)O[C@@H]2[C@H]1[C@@H](OC(=O)/C(C)=C/C)C/C(C)=C\C(=O)/C=C(\C)[C@@H]2O
inactive: [1] | [2] | [3]

COc1ccc(CN(C)C[C@H]2Oc3ccc(NC(=O)Nc4ccc5c(c4)OCO5)cc3CC(=O)N([C@H](C)CO)C[C@H]2C)cc1
inactive: [1] | [2] | [3] | [4] | [5] -9.48% [at 18 µM, stronger effect = lower value] | [6] | [7] | [8]

COc1ccc(S(=O)(=O)Nc2ccc3c(c2)CC(=O)N([C@H](C)CO)C[C@H](C)[C@@H](CN(C)Cc2ccc(Cl)c(Cl)c2)O3)cc1
inactive: [1] | [2] | [3] | [4] | [5] 16.2% [at 16 µM, stronger effect = lower value] | [6] | [7] | [8]

O=C(Nc1cccc(Cl)c1)Nc1nnc(CSCCOc2ccc(Cl)cc2)s1
inactive: [1] | [2] | [3] | [4]

COc1ccc(S(=O)(=O)Nc2ccc3c(c2)CC(=O)N([C@@H](C)CO)C[C@@H](C)[C@@H](CN(C)Cc2ccc(-c4ccccc4)cc2)O3)cc1
inactive: [1] | [2] | [3] | [4] | [6]

C[C@H](CO)N1C[C@H](C)[C@H](CN(C)Cc2ccc(-c3ccccc3)cc2)Oc2ccc(NS(=O)(=O)c3ccc(F)cc3)cc2CC1=O
inactive: [1] | [2] | [3] | [4] | [5] -42.4% | [6] | [7]

Cc1cc(C(=O)Nc2cccc3c2O[C@H](CN(C)Cc2ccc(Oc4ccccc4)cc2)[C@@H](C)CN([C@H](C)CO)C3=O)n(C)n1
inactive: [1] | [2] | [3] | [4] | [5] -26.8% [at 16 µM, stronger effect = lower value] | [6] | [7]

COc1ccc(-c2ccc3c(c2)[C@@H]2[C@@H](CCN2C(=O)NC2CCCCC2)[C@H](CO)N3C)cc1
inactive: [1] | [2] | [3] | [4]

COc1ccc(S(=O)(=O)Nc2ccc3c(c2)C(=O)N([C@H](C)CO)C[C@H](C)[C@@H](CN(C)Cc2ccc(C(F)(F)F)cc2)OCCCC[C@H](C)O3)cc1
inactive: [1] | [2] | [3] | [4] | [5] -20.9% [at 0.5 µM, stronger effect = lower value] | [6] | [7] | [8]

C[C@@H]1CCCCO[C@@H](CN(C)Cc2ccc(Cl)c(Cl)c2)[C@H](C)CN([C@H](C)CO)C(=O)c2cc(NC(=O)Nc3ccc(C(F)(F)F)cc3)ccc2O1
inactive: [1] | [2] | [3] | [4] | [5] 52.8% [at 0.26 µM, stronger effect = lower value] | [6] | [7] | [8]

O=C(Nc1ccc(C(F)(F)F)cc1)Nc1ccc2c(c1)[C@H]1C[C@H](CC(=O)N3CCc4ccccc4C3)O[C@H](CO)[C@H]1O2
inactive: [1] | [2] | [3] | [4] | [5] 20.8% [at 0.5 µM, stronger effect = lower value] | [6] | [8]

COc1ccc(S(=O)(=O)Nc2ccc3c(c2)C(=O)N([C@H](C)CO)C[C@@H](C)[C@H](CN(C)C(=O)Nc2ccc(C(F)(F)F)cc2)OCCCC[C@H](C)O3)cc1
inactive: [1] | [2] | [3] | [4] | [5] -37.1% | [6] | [8]

COCCN(CC(=O)NC1CCCCC1)C(=O)/C=C/C(=O)c1ccc(OC)cc1O
inactive: [1] | [2] | [3]

C=CCC[C@@H](Cc1ccc(F)cc1)C(=O)OC[C@@H](Cc1c[nH]c2ccccc12)NC(=O)[C@H](CC=C)CC(=O)N(CCO)Cc1ccccc1
inactive: [1] | [2] | [3]

Cc1ccc(S(=O)(=O)Nc2cccc3c2O[C@@H](CN(C)Cc2ccc(Oc4ccccc4)cc2)[C@@H](C)CN([C@H](C)CO)C3=O)cc1
inactive: [1] | [2] | [3] | [4] | [5] 15.8% [at 1 µM, stronger effect = lower value] | [6] | [7] | [8]
